# PubChem BioAssay (Tox21)
# Values without a mark were called inactive. Activity calls are given as the source filed them. Calls come from the whole dose curve; as a rule, active = well fitted curve in the direction sought with a large enough effect in the repeat runs; inconclusive = weak or mixed curves; inactive = flat fitted curve, though single readings scatter.
# Assay: qHTS assay to test for compound auto fluorescence at 535 nm (green) in HEK293 cell free culture (AID 720682)
# Conditions: cell-free medium, green autofluorescence 485/535 nm; series mostly up to 91.3 µM; activity change: at the top concentration
# Outline: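 Fluorescein serves as the green reference fluorophore; each compound's intrinsic emission at 535 nm (excitation 485 nm) is reported as an equivalent amount of that dye, measured in serum-containing DMEM without cells.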
# % is set by controls: 0 for no effect and ±100 for the full control effect.
SMILES,activity change,Potency
O=C1CCc2cc(OCCCCc3nnnn3C3CCCCC3)ccc2N1,"0.0012% [at 46 µM, active compounds read high]",–
CCCNCCC,-0.0523%,–
CC(C(=O)O)c1ccc2c(c1)[nH]c1ccc(Cl)cc12 (stereo unspecified),"-0.0106% [at 46 µM, active compounds read high]",–
O=C1CCc2ccc(OCCCCN3CCN(c4cccc(Cl)c4Cl)CC3)cc2N1,"0.0616% [at 46 µM, active compounds read high]",–
COC(=O)C1=C(C)NC(C)=C(C(=O)OCCN2CCN(C(c3ccccc3)c3ccccc3)CC2)C1c1cccc([N+](=O)[O-])c1 (stereo unspecified),"-0.0154% [at 46 µM, active compounds read high]",–
C#C[C@]1(OC(C)=O)CC[C@H]2[C@@H]3CCC4=C[C@@H](OC(C)=O)CC[C@@H]4[C@H]3CC[C@@]21C,–,inactive
Nc1nc(-c2ccccc2)cs1,0.0153%,–
CC1(C)[C@@H](O)CC[C@]2(C)[C@H]3C(=O)C=C4[C@@H]5C[C@@](C)(C(=O)O)CC[C@]5(C)CC[C@@]4(C)[C@]3(C)CC[C@@H]12,–,inactive
COc1cccc2c1C(=O)c1c(O)c3c(c(O)c1C2=O)C[C@@](O)(C(C)=O)C[C@@H]3O[C@H]1C[C@H](N)[C@H](O)[C@H](C)O1,"4.33% [at 46 µM, active compounds read high]",–
CCc1cccc(CC)c1NC(=O)CN(CC(=O)O)CC(=O)O,"0.0655% [at 18.6 µM, active compounds read high]",–
Cc1c(C)c2c(c(C)c1OC(=O)c1cccnc1)CC[C@@](C)(CCC[C@H](C)CCC[C@H](C)CCCC(C)C)O2,"-0.0521% [at 46 µM, active compounds read high]",–
CN1CCC[C@@H]1CCO[C@](C)(c1ccccc1)c1ccc(Cl)cc1,"0.0146% [at 46 µM, active compounds read high]",–
O=c1oc2cc(O)ccc2c2oc3cc(O)ccc3c12,0.0379%,–
Clc1ccnc(Cl)n1,"-0.0151% [at 95.7 µM, active compounds read high]",–
O=C1c2ccccc2C(=O)N1SC1CCCCC1,–,inactive
CNc1ccc([N+](=O)[O-])cc1,-0.111%,–
CCOC(=O)c1ccc(C2CCC(NC[C@H](O)COc3ccc(O)c(NS(C)(=O)=O)c3)CC2)cc1 (stereo partly specified),0.207%,–
CN(C)c1ccc(C(=C2C=CC(=[N+](C)C)C=C2)c2ccc(N(C)C)cc2)cc1,–,inactive
CCC(C)[O-].CCC(C)[O-].CCOC(=O)/C=C(/C)[O-].[Al+3],-0.0071%,–

SMILES,activity change,Potency
CCCCCCCCCCCCCC[N+](C)(C)Cc1ccccc1,–,inactive
Oc1cc(Cl)cc(Cl)c1Cl,"-0.024% [at 95.7 µM, active compounds read high]",–
C#C[C@]1(O)CC[C@H]2[C@@H]3[C@H](C)CC4=C(CCC(=O)C4)[C@H]3CC[C@@]21C,"0.0183% [at 46 µM, active compounds read high]",–
Nc1cc(Cl)c(O)c(Cl)c1,0.0069%,–
Cc1ccc(O)c(O)c1,0.41%,–
Cc1ccc(C)cc1,-0.03%,–
CN1CCN2c3ccccc3Cc3ccccc3C2C1 (stereo unspecified),"-0.0076% [at 46 µM, active compounds read high]",–
O=C(c1ccc(O)c(O)c1)c1ccc(O)cc1O,-0.0189%,–
O=C1NC(=O)[C@@H]2CC=CC[C@H]12,0.06%,–
CC(C)(C)c1ccc(C(O)CCCN2CCC(C(O)(c3ccccc3)c3ccccc3)CC2)cc1 (stereo unspecified),–,inactive
Cc1cc(=O)oc2cc(O)cc(O)c12,-0.196%,–
Cc1cc(C(C#N)c2ccc(Cl)cc2)c(Cl)cc1NC(=O)c1cc(I)cc(I)c1O (stereo unspecified),"0.124% [at 46 µM, active compounds read high]",–
CC[C@H](C)COC(=O)/C=C/c1ccc(N=Cc2ccc(OC)cc2)cc1,0.0393%,–
COC1=C(OC)C(=O)C(CCCCCCCCCCO)=C(C)C1=O,"-0.0476% [at 46 µM, active compounds read high]",–
Cc1ccc(O)c(N)c1,0.0013%,–
COC(C)=O,–,inactive
CN1CCN(Cc2cc(-c3ccc4[nH]c(=O)oc4c3)co2)[C@@H](c2ccc(F)cc2)C1,0.0113%,–
C/C=C/C=C/COC(=O)C(C)C,0.437%,–

# Assay: qHTS assay to test for compound auto fluorescence at 590 nm (red) in HEK293 cell free culture (AID 720683)
# Conditions: cell-free medium autofluorescence, Ex540/Em590 red; series mostly up to 91.3 µM; fluorescence, % of fluorescent control: at the top concentration
# Outline: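 Tox21 10K library compounds were pinned into cell-free DMEM with 10% FBS and fluorescence was read at excitation 540 nm. Activity is expressed as Rose Bengal sodium equivalency.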
SMILES,"fluorescence, % of fluorescent control",Potency
O=C1CCc2cc(OCCCCc3nnnn3C3CCCCC3)ccc2N1,-0.0955% [at 46 µM],–
CCCNCCC,0.251%,–
CC(C(=O)O)c1ccc2c(c1)[nH]c1ccc(Cl)cc12 (stereo unspecified),0.299% [at 46 µM],–
O=C1CCc2ccc(OCCCCN3CCN(c4cccc(Cl)c4Cl)CC3)cc2N1,0.0952% [at 46 µM],–
COC(=O)C1=C(C)NC(C)=C(C(=O)OCCN2CCN(C(c3ccccc3)c3ccccc3)CC2)C1c1cccc([N+](=O)[O-])c1 (stereo unspecified),0.401% [at 46 µM],–
C#C[C@]1(OC(C)=O)CC[C@H]2[C@@H]3CCC4=C[C@@H](OC(C)=O)CC[C@@H]4[C@H]3CC[C@@]21C,–,inactive
CC1(C)[C@@H](O)CC[C@]2(C)[C@H]3C(=O)C=C4[C@@H]5C[C@@](C)(C(=O)O)CC[C@]5(C)CC[C@@]4(C)[C@]3(C)CC[C@@H]12,–,inactive
CCc1cccc(CC)c1NC(=O)CN(CC(=O)O)CC(=O)O,0.184% [at 18.6 µM],–
CN1CCC[C@@H]1CCO[C@](C)(c1ccccc1)c1ccc(Cl)cc1,-0.9% [at 46 µM],–
O=c1oc2cc(O)ccc2c2oc3cc(O)ccc3c12,0.148%,–
Clc1ccnc(Cl)n1,-0.216% [at 95.7 µM],–
O=C1c2ccccc2C(=O)N1SC1CCCCC1,–,inactive
CNc1ccc([N+](=O)[O-])cc1,-0.0918%,–
CN(C)c1ccc(C(=C2C=CC(=[N+](C)C)C=C2)c2ccc(N(C)C)cc2)cc1,–,inactive
CCC(C)[O-].CCC(C)[O-].CCOC(=O)/C=C(/C)[O-].[Al+3],0.0941%,–
CCCCCCCCCCCCCC[N+](C)(C)Cc1ccccc1,–,inactive
Oc1cc(Cl)cc(Cl)c1Cl,-0.342% [at 95.7 µM],–
C#C[C@]1(O)CC[C@H]2[C@@H]3[C@H](C)CC4=C(CCC(=O)C4)[C@H]3CC[C@@]21C,0.0054% [at 46 µM],–
Cc1ccc(O)c(O)c1,0.0817%,–
Cc1ccc(C)cc1,-0.0498%,–
O=C(c1ccc(O)c(O)c1)c1ccc(O)cc1O,0.234%,–
O=C1NC(=O)[C@@H]2CC=CC[C@H]12,-0.115%,–
CC(C)(C)c1ccc(C(O)CCCN2CCC(C(O)(c3ccccc3)c3ccccc3)CC2)cc1 (stereo unspecified),–,inactive
Cc1cc(=O)oc2cc(O)cc(O)c12,0.0006%,–
CC[C@H](C)COC(=O)/C=C/c1ccc(N=Cc2ccc(OC)cc2)cc1,-0.583%,–
COC1=C(OC)C(=O)C(CCCCCCCCCCO)=C(C)C1=O,0.297% [at 46 µM],–
COC(C)=O,–,inactive
CN1CCN(Cc2cc(-c3ccc4[nH]c(=O)oc4c3)co2)[C@@H](c2ccc(F)cc2)C1,0.0822%,–
C/C=C/C=C/COC(=O)C(C)C,-0.0746%,–
